Source: the supplement of paper PMC11732987, “Enantioselective OTUD7B fragment discovery through chemoproteomics screening and high-throughput optimisation” (Communications Chemistry, 2025)

How the values were obtained:
Assay in all cases: log2 ratio of Biotin-Ahx-Ub-VS probe labelling (fragment/DMSO); higher = less target engagement (more negative = stronger competition), active = hit call of the paper (q ≤ 0.05, log2 ratio ≤ -1)
Details in all cases: compound concentration: 200 uM; treatment time: 3 h
OTUD6B = target: T1, OTUD6B (UniProt Q8N6M0)
T1 sequence (whole entry): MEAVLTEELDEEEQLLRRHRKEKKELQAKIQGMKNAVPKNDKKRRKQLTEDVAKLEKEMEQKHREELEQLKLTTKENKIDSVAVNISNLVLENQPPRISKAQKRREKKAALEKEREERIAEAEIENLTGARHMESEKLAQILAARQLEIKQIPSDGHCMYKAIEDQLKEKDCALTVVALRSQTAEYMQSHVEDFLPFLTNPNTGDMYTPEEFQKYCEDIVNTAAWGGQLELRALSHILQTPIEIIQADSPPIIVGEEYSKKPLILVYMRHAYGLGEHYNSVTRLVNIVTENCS
Outline: (§1)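 The table lists average log2 ratios of fragment over vehicle, from an unpaired t-test on global-median-normalised Spectronaut label-free quantities. Proteins with ≥2 unique peptides were used. Samples were HEK293T lysate (495 µg) treated in triplicate with fragment at 200 µM or vehicle for 3 h, then with Biotin-Ahx-Ub-VS (0.5 µM final) for 1 h, with labelled DUBs NeutrAvidin-enriched and run by diaPASEF LC-MS/MS.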

OTUD7B = target: T2, OTUD7B (UniProt Q6GQQ9)
T2 sequence (whole entry): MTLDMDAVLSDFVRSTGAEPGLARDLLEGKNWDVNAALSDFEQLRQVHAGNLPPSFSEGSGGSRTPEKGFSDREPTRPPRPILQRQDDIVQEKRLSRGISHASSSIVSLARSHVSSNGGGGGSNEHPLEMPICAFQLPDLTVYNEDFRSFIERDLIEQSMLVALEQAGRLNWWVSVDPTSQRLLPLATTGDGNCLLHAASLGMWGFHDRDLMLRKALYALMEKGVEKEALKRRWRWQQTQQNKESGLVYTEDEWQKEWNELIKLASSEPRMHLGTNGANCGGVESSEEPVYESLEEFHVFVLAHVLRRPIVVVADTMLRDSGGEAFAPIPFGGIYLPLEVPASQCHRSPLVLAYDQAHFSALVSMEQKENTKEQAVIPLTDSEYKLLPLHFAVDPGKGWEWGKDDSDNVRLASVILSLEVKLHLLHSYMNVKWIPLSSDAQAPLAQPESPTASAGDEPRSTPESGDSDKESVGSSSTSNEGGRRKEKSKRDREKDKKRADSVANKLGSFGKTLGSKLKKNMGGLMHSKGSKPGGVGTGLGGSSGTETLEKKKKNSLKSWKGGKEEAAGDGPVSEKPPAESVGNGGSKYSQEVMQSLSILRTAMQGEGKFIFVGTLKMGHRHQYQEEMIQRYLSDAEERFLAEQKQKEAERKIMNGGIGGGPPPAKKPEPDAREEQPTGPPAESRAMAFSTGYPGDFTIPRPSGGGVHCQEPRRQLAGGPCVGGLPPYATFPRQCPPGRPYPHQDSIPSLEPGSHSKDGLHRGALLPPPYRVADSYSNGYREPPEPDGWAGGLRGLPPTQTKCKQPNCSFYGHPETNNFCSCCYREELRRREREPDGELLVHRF
Outline: as §1

PRPF8 = PRPF8 (UniProt Q6P2Q9)
Outline: as §1

PSMD7 = target: T3, PSMD7 (UniProt P51665)
T3 sequence (whole entry): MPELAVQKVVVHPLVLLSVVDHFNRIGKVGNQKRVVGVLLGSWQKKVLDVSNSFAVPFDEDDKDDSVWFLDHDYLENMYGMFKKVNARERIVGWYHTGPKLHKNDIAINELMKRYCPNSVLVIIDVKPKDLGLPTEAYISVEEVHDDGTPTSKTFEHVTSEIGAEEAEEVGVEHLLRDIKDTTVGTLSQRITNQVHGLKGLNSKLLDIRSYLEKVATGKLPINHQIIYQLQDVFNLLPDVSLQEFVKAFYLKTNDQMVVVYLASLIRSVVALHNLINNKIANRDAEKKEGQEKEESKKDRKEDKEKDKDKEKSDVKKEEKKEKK
Outline: as §1

UCHL1 = UCHL1 (UniProt P09936)
UCHL1, sequence (P09936 whole entry, looked up): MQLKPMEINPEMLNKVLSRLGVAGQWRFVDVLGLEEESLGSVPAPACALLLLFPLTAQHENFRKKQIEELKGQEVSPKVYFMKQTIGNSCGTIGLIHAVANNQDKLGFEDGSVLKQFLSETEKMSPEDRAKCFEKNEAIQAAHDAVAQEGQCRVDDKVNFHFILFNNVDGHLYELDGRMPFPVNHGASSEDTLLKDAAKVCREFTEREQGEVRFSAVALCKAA
Outline: as §1

UCHL3 = target: T4, UCHL3 (UniProt P15374)
T4 sequence (whole entry): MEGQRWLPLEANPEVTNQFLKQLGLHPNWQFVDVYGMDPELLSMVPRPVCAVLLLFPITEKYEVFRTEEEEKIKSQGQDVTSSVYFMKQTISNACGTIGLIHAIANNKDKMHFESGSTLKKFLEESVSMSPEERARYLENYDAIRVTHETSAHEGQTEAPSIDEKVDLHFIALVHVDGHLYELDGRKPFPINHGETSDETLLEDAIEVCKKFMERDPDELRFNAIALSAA
Outline: as §1

UCHL5 = target: T5, UCHL5 (UniProt Q9Y5K5)
T5 sequence (whole entry): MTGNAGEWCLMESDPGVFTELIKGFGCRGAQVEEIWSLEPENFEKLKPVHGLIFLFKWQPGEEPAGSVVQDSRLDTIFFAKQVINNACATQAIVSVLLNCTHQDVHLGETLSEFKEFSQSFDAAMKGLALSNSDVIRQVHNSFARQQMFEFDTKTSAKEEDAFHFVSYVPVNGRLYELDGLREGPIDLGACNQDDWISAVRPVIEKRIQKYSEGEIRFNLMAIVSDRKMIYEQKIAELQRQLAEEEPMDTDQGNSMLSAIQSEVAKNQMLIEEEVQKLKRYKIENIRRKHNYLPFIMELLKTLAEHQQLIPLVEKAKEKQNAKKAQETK
Outline: as §1

USP10 = USP10 (UniProt Q14694)
USP10, sequence (Q14694 whole entry): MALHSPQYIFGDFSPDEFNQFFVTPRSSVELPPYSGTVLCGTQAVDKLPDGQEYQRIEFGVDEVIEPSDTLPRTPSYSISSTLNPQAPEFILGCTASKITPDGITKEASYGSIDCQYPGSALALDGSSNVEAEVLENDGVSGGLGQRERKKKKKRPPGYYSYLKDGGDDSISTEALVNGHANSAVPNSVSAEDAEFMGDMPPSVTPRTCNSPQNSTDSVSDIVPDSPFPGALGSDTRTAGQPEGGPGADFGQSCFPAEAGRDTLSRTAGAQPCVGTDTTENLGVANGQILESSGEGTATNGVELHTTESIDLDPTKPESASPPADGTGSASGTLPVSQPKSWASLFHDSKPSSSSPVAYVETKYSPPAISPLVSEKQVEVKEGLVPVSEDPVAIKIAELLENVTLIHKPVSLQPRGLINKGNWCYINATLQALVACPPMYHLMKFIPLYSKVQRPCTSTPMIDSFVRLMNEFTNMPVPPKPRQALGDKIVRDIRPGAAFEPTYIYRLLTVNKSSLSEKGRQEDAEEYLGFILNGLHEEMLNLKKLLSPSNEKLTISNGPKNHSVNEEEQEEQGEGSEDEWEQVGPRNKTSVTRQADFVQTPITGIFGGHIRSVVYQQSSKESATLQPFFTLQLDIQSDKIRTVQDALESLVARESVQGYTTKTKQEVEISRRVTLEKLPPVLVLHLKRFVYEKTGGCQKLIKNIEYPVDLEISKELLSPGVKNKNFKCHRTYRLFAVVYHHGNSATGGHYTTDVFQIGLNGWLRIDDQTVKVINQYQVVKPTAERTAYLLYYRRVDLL
Outline: as §1

USP15 = target: T6, USP15 (UniProt Q9Y4E8)
T6 sequence (whole entry): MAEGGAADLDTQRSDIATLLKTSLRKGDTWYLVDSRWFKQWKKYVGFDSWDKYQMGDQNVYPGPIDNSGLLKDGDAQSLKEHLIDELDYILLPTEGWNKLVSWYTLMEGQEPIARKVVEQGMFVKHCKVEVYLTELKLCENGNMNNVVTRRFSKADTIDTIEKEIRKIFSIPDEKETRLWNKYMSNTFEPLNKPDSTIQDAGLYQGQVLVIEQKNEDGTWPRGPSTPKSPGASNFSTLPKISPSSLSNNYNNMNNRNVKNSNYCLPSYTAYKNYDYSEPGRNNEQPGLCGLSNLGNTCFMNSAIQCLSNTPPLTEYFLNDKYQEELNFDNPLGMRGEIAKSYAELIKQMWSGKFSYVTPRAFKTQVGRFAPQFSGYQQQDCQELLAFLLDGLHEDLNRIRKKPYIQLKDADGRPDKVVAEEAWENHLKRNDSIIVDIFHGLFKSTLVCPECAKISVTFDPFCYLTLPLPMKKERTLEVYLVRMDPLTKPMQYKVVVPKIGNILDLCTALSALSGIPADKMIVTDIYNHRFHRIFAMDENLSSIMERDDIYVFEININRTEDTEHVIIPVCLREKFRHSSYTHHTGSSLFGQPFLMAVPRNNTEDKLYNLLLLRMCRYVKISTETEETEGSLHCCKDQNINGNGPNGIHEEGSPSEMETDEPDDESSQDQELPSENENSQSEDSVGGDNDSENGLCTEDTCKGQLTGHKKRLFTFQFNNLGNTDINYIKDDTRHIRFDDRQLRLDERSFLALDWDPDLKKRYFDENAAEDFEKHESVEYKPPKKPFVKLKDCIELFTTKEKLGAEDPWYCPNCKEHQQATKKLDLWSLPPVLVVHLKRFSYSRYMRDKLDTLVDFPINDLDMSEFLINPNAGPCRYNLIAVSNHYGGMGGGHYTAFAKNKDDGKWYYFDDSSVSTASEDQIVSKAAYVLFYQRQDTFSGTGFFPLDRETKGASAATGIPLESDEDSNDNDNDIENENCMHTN
Outline: as §1

USP16 = USP16 (UniProt Q9Y5T5)
USP16, sequence (Q9Y5T5 whole entry, looked up): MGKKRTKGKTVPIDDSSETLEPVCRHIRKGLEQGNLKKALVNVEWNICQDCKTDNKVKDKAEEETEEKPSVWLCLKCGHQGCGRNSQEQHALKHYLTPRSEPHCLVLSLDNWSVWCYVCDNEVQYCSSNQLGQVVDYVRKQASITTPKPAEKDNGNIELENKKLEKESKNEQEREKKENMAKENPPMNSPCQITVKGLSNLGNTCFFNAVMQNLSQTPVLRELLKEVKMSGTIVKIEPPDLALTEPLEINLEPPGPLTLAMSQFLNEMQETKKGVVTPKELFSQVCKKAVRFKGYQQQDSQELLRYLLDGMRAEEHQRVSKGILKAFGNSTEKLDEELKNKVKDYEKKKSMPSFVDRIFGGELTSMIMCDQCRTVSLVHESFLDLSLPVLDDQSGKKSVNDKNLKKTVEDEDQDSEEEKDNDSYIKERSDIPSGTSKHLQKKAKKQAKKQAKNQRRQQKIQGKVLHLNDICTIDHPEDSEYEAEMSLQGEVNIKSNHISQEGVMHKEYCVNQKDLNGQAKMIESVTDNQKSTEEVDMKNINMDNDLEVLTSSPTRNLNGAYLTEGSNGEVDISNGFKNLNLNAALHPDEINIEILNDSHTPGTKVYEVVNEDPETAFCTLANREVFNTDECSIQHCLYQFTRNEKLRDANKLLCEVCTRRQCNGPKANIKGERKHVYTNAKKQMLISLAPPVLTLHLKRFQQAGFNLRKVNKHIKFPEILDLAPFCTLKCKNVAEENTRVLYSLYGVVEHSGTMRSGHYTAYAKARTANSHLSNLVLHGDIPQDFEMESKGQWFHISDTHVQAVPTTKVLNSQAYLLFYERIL
Outline: as §1

Measured: log2 ratio of Biotin-Ahx-Ub-VS probe labelling

Cc1ccc(C(=O)NCCNC(=O)CCl)cc1
active: UCHL1 -1.75
inactive: OTUD6B -0.182 | OTUD7B -0.711 | PRPF8 -0.064 | PSMD7 -0.134 | UCHL3 0.104 | UCHL5 -0.144 | USP10 -0.111 | USP15 -0.0554 | USP16 -0.0901
